Laboratory results published in PubChem BioAssay (EPA / NIEHS).
Calls of active or inactive are those of the source. The calls were made as follows: active = hit-call score of the fitted dose curve at least 0.9, where 1 is the maximum; inactive = score below 0.9.

What was measured:
Conditions in all cases: mRNA level, 48 h; actives raise or lower the signal
[1] = read-out: Bcl-2 (BAD) gene, BAD (gene 572); experiment: LTEA_HepaRG_BAD: Life Technologies and Expression Analysis (LTEA) Assay for Bcl-2 (BAD) gene using HepaRG (AID 2283469)
How it was run: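 BAD transcript change, measured by qRT-PCR against three housekeeping genes and fitted in both directions relative to 0.5% DMSO, after 48 h chemical treatment of human HepaRG liver cells at concentrations up to 100 uM.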

[2] = read-out: Bcl-2 (BAX) gene, BAX (gene 581); experiment: LTEA_HepaRG_BAX: Life Technologies and Expression Analysis (LTEA) Assay for Bcl-2 (BAX) gene using HepaRG (AID 2283470)
How it was run: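 Concentration-response endpoint fitted in both directions relative to 0.5% DMSO vehicle. Human HepaRG cultures receive test chemicals for 48 h at up to 100 uM; BAX mRNA is quantified by qRT-PCR against housekeeping genes.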

[3] = read-out: Alpha-fetoprotein (AFP) gene, AFP (gene 174); experiment: LTEA_HepaRG_AFP: Life Technologies and Expression Analysis (LTEA) Assay for Alpha-fetoprotein (AFP) gene using HepaRG (AID 2283472)
How it was run: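 After a 48 h plating period, cells are moved to serum-free induction medium and dosed in duplicate (100 uM maximum, half-log dilutions, 0.5% DMSO) for another 48 h. Total RNA goes to TaqMan qRT-PCR; AFP signal is housekeeping-normalized.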

BCL2L11 (gene 10018) = experiment: LTEA_HepaRG_BCL2L11: Life Technologies and Expression Analysis (LTEA) Assay for Bcl-2 (BCL2L11) gene using HepaRG (AID 2283473)
How it was run: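 Cells were plated, cultured 48 h, switched to serum-free induction medium, then dosed in duplicate for 48 h at eight half-log concentrations up to 100 uM. Lysates underwent RNA isolation and TaqMan qRT-PCR; gain or loss versus DMSO was fitted.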

[4] = read-out: Apolipoprotein A-V (APOA5) gene, APOA5 (gene 116519); experiment: LTEA_HepaRG_APOA5: Life Technologies and Expression Analysis (LTEA) Assay for Apolipoprotein A-V (APOA5) gene using HepaRG (AID 2283474)
How it was run: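 Human liver HepaRG cells are treated 48 h with test chemicals (100 uM top, half-log dilutions, 0.5% DMSO). APOA5 mRNA induction or loss is measured by qRT-PCR relative to vehicle.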

[5] = read-out: Apoptosis regulator Bcl-2 (Homo sapiens) (UniProt P10415); experiment: LTEA_HepaRG_BCL2: Life Technologies and Expression Analysis (LTEA) Assay for Bcl-2 gene using HepaRG (AID 2283475);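 also: BCL2 transcript by TaqMan qRT-PCR normalised to ACTB GAPDH and POLR2A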
How it was run: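 Expression change of BCL2 mRNA in HepaRG after 48 h dosing, quantified by TaqMan qRT-PCR against three endogenous controls. Concentration-response used eight points up to 100 uM, vehicle 0.5% DMSO.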

[6] = read-out: Bcl-2 (BID) gene, BID (gene 637); experiment: LTEA_HepaRG_BID: Life Technologies and Expression Analysis (LTEA) Assay for Bcl-2 (BID) gene using HepaRG (AID 2283476)
How it was run: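 Gain or loss of BID expression is fitted relative to 0.5% DMSO vehicle. Human HepaRG liver cells received a 48 h chemical exposure over an eight-point concentration range.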

Caspase-3 (Homo sapiens) = Caspase-3 (Homo sapiens) (UniProt P42574); experiment: LTEA_HepaRG_CASP3: Life Technologies and Expression Analysis (LTEA) Assay for cysteine-aspartic acid protease (CASP3) using HepaRG (AID 2283477)
Caspase-3 (Homo sapiens), sequence (P42574 whole entry, looked up): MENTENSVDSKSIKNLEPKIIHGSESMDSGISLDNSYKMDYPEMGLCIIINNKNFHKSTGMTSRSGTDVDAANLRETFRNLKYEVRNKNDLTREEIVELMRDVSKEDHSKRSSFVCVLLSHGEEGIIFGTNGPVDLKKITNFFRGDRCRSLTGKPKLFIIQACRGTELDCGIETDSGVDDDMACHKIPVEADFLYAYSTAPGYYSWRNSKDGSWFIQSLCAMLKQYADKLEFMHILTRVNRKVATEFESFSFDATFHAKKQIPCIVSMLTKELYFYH
How it was run: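 In HepaRG liver cells dosed for 48 h at up to 100 uM (eight-point, duplicate), CASP3 expression changes are scored by qRT-PCR. Activity is fitted in both directions with 0.5% DMSO as baseline.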

[7] = read-out: Cytochrome P450 (CYP24A1), CYP24A1 (gene 1591); experiment: LTEA_HepaRG_CYP24A1: Life Technologies and Expression Analysis (LTEA) Assay for Cytochrome P450 (CYP24A1) using HepaRG (AID 2283478)
How it was run: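 Human liver HepaRG cultures receive each chemical for 48 h across an eight-point half-log series topping at 100 uM in 0.5% DMSO. Induction or suppression of CYP24A1 mRNA is scored relative to vehicle after housekeeping-gene normalization.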

[8] = read-out: Cytochrome P450 (CYP1A2), CYP1A2 (gene 1544); experiment: LTEA_HepaRG_CYP1A2: Life Technologies and Expression Analysis (LTEA) Assay for Cytochrome P450 (CYP1A2) using HepaRG (AID 2283479);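 as to AC50: TaqMan qRT-PCR transcript level normalized to ACTB GAPDH and POLR2A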
How it was run: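 Assesses CYP1A2 mRNA in human HepaRG liver cells after 48 h chemical exposure at up to 100 uM. Values come from qRT-PCR with bidirectional curve fitting relative to DMSO.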

[9] = read-out: cysteine-aspartic acid protease (CASP8), CASP8 (gene 841); experiment: LTEA_HepaRG_CASP8: Life Technologies and Expression Analysis (LTEA) Assay for cysteine-aspartic acid protease (CASP8) using HepaRG (AID 2283480)
How it was run: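 HepaRG, 48 h exposure, duplicate wells; 8 conc, half-log from 100 uM, 0.5% DMSO. Serum-free induction medium. CASP8 mRNA by TaqMan qRT-PCR, norm. ACTB/GAPDH/POLR2A; gain/loss fitted vs DMSO.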

[10] = read-out: Cytochrome P450 (CYP2B6), CYP2B6 (gene 1555); experiment: LTEA_HepaRG_CYP2B6: Life Technologies and Expression Analysis (LTEA) Assay for Cytochrome P450 (CYP2B6) using HepaRG (AID 2283481)
How it was run: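 Using 48 h treatment of HepaRG cells in serum-free induction medium, concentrations spanned half-log steps from 100 uM in 0.5% DMSO vehicle. CYP2B6 mRNA induction or loss is scored by qRT-PCR against DMSO.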

[11] = read-out: Cytochrome P450 2C19 (Homo sapiens) (UniProt P33261); experiment: LTEA_HepaRG_CYP2C19: Life Technologies and Expression Analysis (LTEA) Assay for CYP2C19 using HepaRG (AID 2283482)
How it was run: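 Human HepaRG liver cells received test chemicals for 48 h (highest 100 uM, half-log dilutions in 0.5% DMSO). CYP2C19 mRNA induction or loss is read by multiplexed qRT-PCR and fitted in both directions versus vehicle.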

CYP2C8 (gene 1558) = experiment: LTEA_HepaRG_CYP2C8: Life Technologies and Expression Analysis (LTEA) Assay for CYP2C8 using HepaRG (AID 2283483)
How it was run: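 CYP2C8 mRNA induction or loss, by qRT-PCR normalized to ACTB/GAPDH/POLR2A, is read in HepaRG cells after 48 h treatment. Concentrations run from 100 uM down in half-log dilutions, with 0.5% DMSO as vehicle and baseline.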

CYP2C9 (gene 1559) = experiment: LTEA_HepaRG_CYP2C9: Life Technologies and Expression Analysis (LTEA) Assay for CYP2C9 using HepaRG (AID 2283484)
How it was run: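 Cells plated 48 h, switched to serum-free induction medium, then treated in duplicate for 48 h at eight concentrations (max 100 uM, 0.5% DMSO). RNA then analysed by qRT-PCR for CYP2C9; curves fitted in both directions relative to DMSO.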

CYP2E1 (gene 1571) = experiment: LTEA_HepaRG_CYP2E1: Life Technologies and Expression Analysis (LTEA) Assay for CYP2E1 using HepaRG (AID 2283485)
How it was run: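 Differentiated HepaRG cells were treated in duplicate for 48 h with chemicals in 0.5% DMSO, from 100 uM downward in half-log dilutions. RNA was then analysed by qRT-PCR for CYP2E1 induction or loss.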

CYP4A11 (gene 1579) = experiment: LTEA_HepaRG_CYP4A11: Life Technologies and Expression Analysis (LTEA) Assay for CYP4A11 using HepaRG (AID 2283486)
How it was run: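 Readout is CYP4A11 mRNA induction or suppression (qRT-PCR, ACTB/GAPDH/POLR2A normalization) in human HepaRG cells after 48 h chemical treatment, concentrations to 100 uM in 0.5% DMSO, fitted bidirectionally against vehicle.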

[12] = read-out: Cytochrome P450 3A4 (Homo sapiens) (UniProt P08684); experiment: LTEA_HepaRG_CYP3A4: Life Technologies and Expression Analysis (LTEA) Assay for CYP3A4 using HepaRG (AID 2283487)
How it was run: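 HepaRG, 48 h exposure, 8-pt CRC from 100 uM (half-log), 0.5% DMSO, duplicates; serum-free induction medium. Readout: CYP3A4 mRNA, qRT-PCR, ACTB/GAPDH/POLR2A normalization. Bidirectional fit vs DMSO.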

[13] = read-out: DNA damage-inducible transcript 3 (DDIT3), DDIT3 (gene 1649); experiment: LTEA_HepaRG_DDIT3: Life Technologies and Expression Analysis (LTEA) Assay for DNA damage-inducible transcript 3 (DDIT3) using HepaRG (AID 2283488)
How it was run: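 Changes in DDIT3 transcript, in either direction relative to 0.5% DMSO vehicle, were quantified by TaqMan qRT-PCR after 48 h chemical exposure of HepaRG cells at 8 concentrations, maximum 100 uM.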

Measured: AC50

Cytochrome P450 3A4 (Homo sapiens), sequence (P08684 whole entry, looked up): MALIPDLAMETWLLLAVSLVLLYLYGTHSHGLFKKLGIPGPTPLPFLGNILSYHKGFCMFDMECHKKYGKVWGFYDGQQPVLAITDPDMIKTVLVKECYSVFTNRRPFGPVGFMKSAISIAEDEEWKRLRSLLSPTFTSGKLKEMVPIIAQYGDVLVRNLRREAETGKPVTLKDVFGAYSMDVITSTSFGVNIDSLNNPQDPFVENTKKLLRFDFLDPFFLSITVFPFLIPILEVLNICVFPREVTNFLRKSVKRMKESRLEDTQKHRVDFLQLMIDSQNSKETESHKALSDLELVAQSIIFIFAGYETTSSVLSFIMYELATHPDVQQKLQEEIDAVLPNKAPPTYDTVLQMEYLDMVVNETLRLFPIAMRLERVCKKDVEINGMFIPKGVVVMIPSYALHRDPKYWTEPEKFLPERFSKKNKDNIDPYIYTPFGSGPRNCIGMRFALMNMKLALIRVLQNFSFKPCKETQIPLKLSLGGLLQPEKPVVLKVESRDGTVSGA
Apoptosis regulator Bcl-2 (Homo sapiens), sequence (P10415 whole entry, looked up): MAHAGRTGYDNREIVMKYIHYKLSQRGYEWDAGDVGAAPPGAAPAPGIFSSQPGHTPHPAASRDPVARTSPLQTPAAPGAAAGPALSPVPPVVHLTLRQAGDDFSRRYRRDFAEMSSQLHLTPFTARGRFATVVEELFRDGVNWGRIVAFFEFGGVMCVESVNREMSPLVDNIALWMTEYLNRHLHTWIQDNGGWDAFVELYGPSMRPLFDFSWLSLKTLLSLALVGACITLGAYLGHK
Cytochrome P450 2C19 (Homo sapiens), sequence (P33261 whole entry, looked up): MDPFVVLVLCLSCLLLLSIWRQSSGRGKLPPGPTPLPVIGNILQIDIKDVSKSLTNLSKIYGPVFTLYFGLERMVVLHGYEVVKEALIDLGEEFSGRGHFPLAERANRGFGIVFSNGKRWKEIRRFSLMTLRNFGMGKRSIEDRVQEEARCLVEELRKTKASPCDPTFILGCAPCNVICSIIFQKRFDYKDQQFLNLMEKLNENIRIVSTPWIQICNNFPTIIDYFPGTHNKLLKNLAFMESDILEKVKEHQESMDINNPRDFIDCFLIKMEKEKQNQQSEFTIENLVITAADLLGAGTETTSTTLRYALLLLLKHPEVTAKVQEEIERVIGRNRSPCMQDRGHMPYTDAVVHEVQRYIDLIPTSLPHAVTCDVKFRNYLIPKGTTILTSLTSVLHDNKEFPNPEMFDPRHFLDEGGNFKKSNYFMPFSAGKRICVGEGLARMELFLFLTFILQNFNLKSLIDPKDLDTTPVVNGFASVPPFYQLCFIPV

CCNc1nc(Cl)nc(NC(C)(C)C)n1
active: [8] 32.1 µM | [10] 1.01 µM | [11] 2.46 µM | CYP2C8 (gene 1558) 2.37 µM | CYP2E1 (gene 1571) 26.6 µM | CYP4A11 (gene 1579) 9.92 µM | [12] 2.11 µM
inactive: all other assays above

CCOP(=S)(OCC)SCSCC
active: [10] 4.47 µM | [11] 11.2 µM | [12] 13.9 µM
not listed: BCL2L11 (gene 10018)
inactive: all other assays above

CC(Cc1ccc(OCC(=O)O)cc1)NCC(O)c1csc(C(F)(F)F)n1 (centres undefined)
active: [5] 0.125 µM | [7] 0.00316 µM | [8] 0.0181 µM
not listed: BCL2L11 (gene 10018) | [13]
inactive: all other assays above

Cc1ccc([N+](=O)[O-])cc1C
not listed: BCL2L11 (gene 10018)
inactive: all other assays above

c1ccc(OP(Oc2ccccc2)Oc2ccccc2)cc1
not listed: BCL2L11 (gene 10018)
inactive: all other assays above

CC(C)(C)OOC(C)(C)C
inactive: all assays above
